In PubChem BioAssay AID1259423 (Fisher Drug Discovery Resource Center, 2018) one finds activation data, which are given here for 40 compounds.

“And” between values parts separate entries of the source, which are not always exact repeats. Equal values may be shown once. Out of some 270,000 compounds screened, about 410 (0.15%) were called active. Rule as the data show it: active = activation above about 40%; inactive = the rest, inconclusive results apart. The entries come from a sample that favours actives as a whole.

The assay deals with Aedes aegypti neuropeptide Y-like receptor 7 (NPYLR7). As to the kind of experiment: agonists of mosquito NPYLR7 receptor, primary screen, cell-based, Aedes aegypti, calcium fluorescence, mosquito biting behavior (AID 1259423).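 Also: 0% = vehicle and 100% = reference agonist at the receptor.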 As to conditions: HEK293T NPYLR7/Galpha15, GCaMP6s calcium fluorescence, at 10 µM, stronger effect = higher value.
Where [1] appears, read: measured here: Max-Min RFU normalised activation.

Regarding `COc1cccc(OC)c1-c1cnnc(NCCN2CCCc3ccccc32)n1`, the activation is 19.3% (inactive). Further, under setting [1], the activation turned out to be 11.8%.

For `COc1ccc(Cl)c2sc(N(CCN(C)C)C(=O)c3cc(C)n(C)n3)nc12`, the activation is 1.87% (inactive). Under setting [1], the activation was 0.849%.

For the compound `COc1ccc(-c2nc(NC(=O)C3CCCC3)sc2C)cc1`, the activation was -2.08% (inactive). The activation under setting [1] is 2.65%.

For the compound `O=C1CCCCCCCCCOCCCCCO1`, the activation was 1.79% (inactive). Also, the activation under setting [1] is 0.962%.

With `CC[C@H]1CN(Cc2cc(Cl)cc(OC)c2OC)CC[C@@]1(C)O`, the activation is -5.14% (inactive). Moreover, under setting [1], the activation came to -11.2%.

For the compound `Cc1cc(C)cc(C(O)C(F)(F)F)c1` (stereo not given), the activation is 4.04% (inactive) and 3.71% (inactive). Further, under setting [1], the activation was 3.27% and 11.4%.

In the case of `O=C(CCc1ccco1)N1CCc2onc(-c3ccc(C(F)(F)F)cc3)c2C1`, the activation is 3.67% (inactive). Also, under setting [1], the activation is -10.1%.

For `C/C=C/c1cc(C(=O)N2CCN(CCO)CC2)cc(OC)c1OC`, the activation is 2.68% (inactive). Under setting [1], the activation worked out at 0.348%.

`COc1ccc(C)c2sc(N(CCCN3CCOCC3)C(=O)c3ccc([N+](=O)[O-])cc3)nc12`: the activation is -0.485% (inactive). Further, under setting [1], the activation was -6.29%.

With `CCOC(=O)C1CCN(C(=O)CC2CSc3nc4c(c(=O)n32)CCCC4)CC1` (stereo not given), the activation was -0.315% (inactive). Moreover, the activation under setting [1] was determined as -2.68%.

For `CCN(CC)c1onc(-c2ccc(F)cc2)c1CN(CCOC)C(=O)Cc1ccccc1`, the activation was 15% (inactive). In addition, under setting [1], the activation came out at 16.6%.

For `O=C(c1cnn(-c2ccccc2)n1)N1CCCC(COCc2ccccc2)C1` (stereo not given), the activation is 97.3% (active). Besides, the activation under setting [1] was found to be 92.7%.

Regarding `O=[N+]([O-])c1c(Nc2ccccc2)[nH]c2ccccc12`, the activation was 15.3% (inactive). In addition, the activation under setting [1] was found to be 12.9%.

With `CC(C)OCCCNC(=O)c1ccc(-c2cccc(C(F)(F)F)c2)s1`, the activation was -2.79% (inactive). Moreover, under setting [1], the activation was 5.92%.

Consider `COc1ccc(C)c2sc(N(Cc3ccccc3)C(=O)c3ccc([N+](=O)[O-])o3)nc12`, for which the activation is 3.04% (inactive). For the same compound, the activation under setting [1] was found to be 0.795%.

In the case of `C=CCN(Cc1csc(COc2ccc(C)c(C)c2)n1)C(=O)c1cccc(OC)c1`, the activation was -4.71% (inactive). The activation under setting [1] was 3.47%.

For the compound `COCCN(CC(=O)N1CCc2sccc2C1c1ccccc1)C(=O)COCc1ccccc1` (stereo not given), the activation was 1.27% (inactive). Further, under setting [1], the activation stood at 4.39%.

Turning to `CCOC(=O)Cc1csc(=Nc2ccc(OC)cc2)n1CCO`, the activation was -15.9% (inactive). Besides, the activation under setting [1] was -20.5%.

As to `O=c1[nH]c(=O)n(Cc2cccc(OC(F)F)c2)cc1Cl`, the activation is 0.422% (inactive) and -19.6% (inactive). Besides, under setting [1], the activation is -0.254% and -21%.

Regarding `CC1CNC(=O)CCN1Cc1ccc2cccc(Cl)c2n1` (stereo not given), the activation is 8.75% (inactive). For the same compound, the activation under setting [1] stood at 6.16%.

As for `CCOC(=O)C(C)Sc1ccc(NC(=O)C(C)C)nn1` (stereo not given), the activation was 0.376% (inactive). Further, under setting [1], the activation was -0.597%.

In the case of `COc1ccc(CN(CC(O)COCC(C)C)CC2CCCO2)cc1OC` (stereo not given), the activation was 1.65% (inactive). Besides, the activation under setting [1] was found to be 13.2%.

As to `CCN1CCN(CC(O)COc2ccc(CN3CCc4ccccc4C3)cc2OC)CC1` (stereo not given), the activation was 3.88% (inactive). Further, the activation under setting [1] was found to be 3.04%.

With `O=C(Nc1ccc(N2CCC(Cc3ccccc3)CC2)c(C(=O)NCc2ccc(F)cc2)c1)c1cccc([N+](=O)[O-])c1`, the activation was -3.24% (inactive). Also, under setting [1], the activation was 7.02%.

`CNC(=O)NC(=O)C(C)Sc1nnc(-c2ccco2)n1CCC(N)=O` (stereo not given): the activation was 1.74% (inactive). Also, under setting [1], the activation is 5.62%.

`N#CC(=C(O)CSc1ccc2c(c1)OCCO2)c1nc2ccccc2[nH]1`: the activation was 5.29% (inactive). In addition, the activation under setting [1] is 3.43%.

In the case of `COc1ccc(C(=O)C=Cc2cc(Br)c(O)c(OC)c2)cc1F`, the activation was 172% (active). The activation under setting [1] was 160%.

As for `CC(=O)c1ccc(C(=O)Nc2sc3c(c2-c2nc4ccccc4s2)CCN(C)C3)cc1`, the activation is 12.4% (inactive). The activation under setting [1] was 11.3%.

For `COc1cccc(/C=C2\Oc3c(ccc4c3CN(Cc3ccncc3)CO4)C2=O)c1`, the activation was 66.8% (active). The activation under setting [1] was determined as 55.3%.

For `CC(C)N(CC1CCC(=O)N1)C(=O)c1cc(Cl)c[nH]c1=O` (stereo not given), the activation was -1.21% (inactive). Moreover, the activation under setting [1] turned out to be -6.03%.

As to `Cc1c(F)cccc1C(=O)N1CCOC(c2ccccc2)C1` (stereo not given), the activation was 0.877% (inactive). Under setting [1], the activation was found to be -1.3%.

In the case of `CCOc1ccc(C(=O)Nc2sc3c(c2-c2nc4ccccc4s2)CCN(C)C3)cc1`, the activation is 105% (active). The activation under setting [1] turned out to be 107%.

As to `CC1(C)SC2C(NC(=O)COc3ccccc3)C(=O)N2C1C(=O)O` (stereo not given), the activation was -1.02% (inactive). The activation under setting [1] was determined as -6.97%.

`CCCc1nc(N2CCCN(c3ncccn3)CC2)c2cnn(C)c2n1`: the activation is -2.57% (inactive). The activation under setting [1] stood at -6.77%.

For the compound `CCOc1cc(/C=C(\C#N)c2nc3ncc(Br)cc3[nH]2)ccc1O`, the activation was 90.2% (active). The activation under setting [1] is 69.1%.

`CC1=C(C(=O)Nc2ccccc2)C(c2ccc3c(c2)OCO3)NC(=S)N1` (stereo not given): the activation is 4.23% (inactive). The activation under setting [1] was determined as 8.09%.

In the case of `CCOc1ccc(/C=C(\C#N)c2[nH]nc(N)c2C#N)cc1OCC`, the activation is -1.82% (inactive). In addition, the activation under setting [1] was -4%.

As for `CCc1nc2c(OCC=C(C)C)cccn2c1N(C)C(=O)c1ccco1`, the activation is 6.84% (inactive). Moreover, the activation under setting [1] came out at -5.05%.

Turning to `COc1ccc(CN(Cc2nc(C(=O)O)co2)C(C)c2ccccc2)c(OC)c1` (stereo not given), the activation is 10.6% (inactive). Also, under setting [1], the activation was 6.62%.

As for `CN1CCOC(CCNC(=O)CCC(=O)N2CCCCCC2)C1` (stereo not given), the activation is 1.36% (inactive). Moreover, the activation under setting [1] stood at -0.93%.
